Compounds without any hit were thinned out: in the full panel of roughly 79,000, 15% have a hit. Activity calls are given as the source filed them. No stated cut-off is given here; in the data, active means growth inhibition above about 70%; inactive means the rest.
Test: NCI Yeast Anticancer Drug Screen. Data for the bub3 strain (AID 167)
Settings: S. cerevisiae bub3 mutant strain, at 100.0 µM, hits give high values
Outline: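 Yeast carrying a defined mutation is treated with each compound, and growth is compared with that of vehicle-exposed cells to give inhibition.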

| Structure (SMILES) | growth inhibition |
| --- | --- |
| COc1ccc(/C=C2\CCc3ccccc3C2=O)cc1OC | 94% (active) |
| O=Cc1ccccc1B(O)O | 99% (active) |
| CC(=O)CC[N+](C)(C)C | 27% (inactive) |
| O=C(O)[C@H]1[C@@H](C2CCCCC2)O[C@@H](C2CCCCC2)O[C@H]1C(F)(F)F | -1% (inactive) |
| CN(NC(=O)/C(=C/C=C/c1ccccc1)NC(=O)c1ccccc1)C1=C(Cl)C(=O)[N+](c2ccccc2)=CC1 | 49% (inactive) |
| CCCCOc1ccc(Nc2c3ccccc3nc3ccccc23)cc1 | 69% (inactive) |
| N#C/C(=C1C=C/C(=N\O)C(Cl)=C\1)c1ccccc1 | 16% (inactive) |
| COc1ccc(C(=O)OCCc2ccccc2)cc1 | 34% (inactive) |
| Cc1c2ccncc2c(C)c2c1oc1ccccc12 | 98% (active) |
| CCCC#CCOC(=O)c1cc([N+](=O)[O-])cc([N+](=O)[O-])c1 | 99% (active) |
| Nc1nc(Nc2ccccc2)nc(Nc2ccccc2)n1 | 95% (active) |
| COc1ccc(/C=C2\S/C(=N/Nc3nc(-c4ccccc4)cs3)NC2=O)cc1OC | 97% (active) |
| CC(O)CN1C(=O)c2cccc3cc([N+](=O)[O-])cc(c23)C1=O (stereo not drawn) | -30% (inactive) |
| Cn1c(COc2ccc(/C=N/NC(=O)CCC(=O)N/N=C/c3ccc(OCc4c[n+]5ccccc5n4C)cc3)cc2)c[n+]2ccccc12 | 95% (active) |
| COC1=C(N=[N+]=[N-])C(=O)c2ncccc2C1=O | 94% (active) |
| CCN(CC)c1ccc(N=Nc2cc(S(=O)(=O)O)ccc2O)c(O)c1 | 35% (inactive) |
| O=C1C(C(O)(C(F)(F)F)C(F)(F)F)CCC1C(O)(C(F)(F)F)C(F)(F)F (stereo not drawn) | 24% (inactive) |
| CN(C)CCNC(=O)c1cccc2nc3c(ccc4ccccc43)nc12 | 97% (active) |
| O=S(=O)(CCC[C@H]1[C@@H](CCOCc2ccccc2)C2CCCN1O2)c1ccccc1 (stereo partly drawn) | 12% (inactive) |
| CCC(C)/C(C)=N/NC(N)=O (stereo not drawn) | -10% (inactive) |
| Nc1c([N+](=O)[O-])cc2c3c(cccc13)CC2 | 11% (inactive) |
| CC1=Cc2ccc(C)cc2C(=O)C1=O | 99% (active) |
| C=Cc1c(C)c(O)cc2c1-c1ccc(O)c(C)c1CC2 | 99% (active) |
| NCC(O)CSCc1ccc(Cl)cc1 (stereo not drawn) | 42% (inactive) |
| C[n+]1c(-c2ccc(NC(=O)c3ccc(C(=O)Nc4ccc(-c5cn6ccccc6[n+]5C)cc4)cc3)cc2)cn2ccccc21 | 93% (active) |
| CNC(=O)OCc1c(COC(=O)NC)c(C)n(-c2ccc(Cl)c(Cl)c2)c1C | 98% (active) |
| [O-]c1c2cc(-[n+]3c(-c4ccccc4)cc(-c4ccccc4)cc3-c3ccccc3)cc1COCCOCCOCCOCCOC2 | 30% (inactive) |
| C[Si](C)(C)Cc1ccccc1C(=O)O | 97% (active) |
